Assay [1] deals with Human papillomavirus type 1a protein E7 (residues 44-93). Put plainly: HPV1a E7 fragment binders on microarrays, primary screen, biochemical, small-molecule microarray, residues 44-93, 635 nm fluorescence (AID 1108).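 Further: E7 fragment applied at 1 µg/mL in TBST for 1 h at 4 C; score combines spot fluorescence with its signal to noise ratio.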 To be noted: small-molecule microarray binding, fluorescence 635 nm; higher = more signal.
Assay [2] in a line: modulators of HCV replicon luciferase signal, primary screen, HCV replication inhibitor project, Huh7 cells, luciferase reporter (AID 1109).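 Further: huh7 hepatoma cells harbouring a luciferase neomycin HCV replicon reporter; luciferase luminescence as measure of HCV replicon replication; test concentration not given here.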 To be noted: 48 h, higher = more signal. On the technique in general: A replicon is a self-replicating genome or part of one, used to study replication in cells.
The target of assay [3] is Left-right determination factor 2 (Homo sapiens) (UniProt O00292). Put plainly: LEFTY2 binders on small-molecule microarrays, primary screen, biochemical, small-molecule microarray, 635 nm fluorescence scan (AID 1110). The conditions noted are these: LEFTY2 binding, higher = more signal.
Assay [4] deals with Calmodulin-1 (Homo sapiens) (UniProt P0DP23). Put plainly: CALM1 binders on microarrays, EGTA buffer, profiling panel, biochemical, small-molecule microarray, Cy5-labelled CALM1 (AID 1111).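 Further: labelled calmodulin applied in Tris saline Tween buffer holding calcium plus EGTA and DTT.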 The conditions noted are these: Cy5-CALM1 binding fluorescence, higher = more signal.
Assay [5] shares this target. Nature of the assay: calcium-bound CALM1 binders on microarrays, profiling panel, artefact control for SMM control-protein annotation, biochemical, small-molecule microarray, Cy5-labelled CALM1, plus calcium (AID 1112).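 Further: score merges spot fluorescence with signal to noise from triplicate slides.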 The conditions noted are these: Cy5-CALM1 binding fluorescence, higher = more signal.
Assay [6] in a line: small-molecule microarray binders of probe aWnt5a, primary screen, biochemical, biotinylated probe, 635/667 nm fluorescence (AID 1113).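 Further: score merges 667 nm fluorescence intensity with signal-to-noise per printed feature.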 The conditions noted are these: higher = more signal.
Assay [7] is described as follows: small-molecule microarray binders of probe aShh, primary screen, biochemical, biotinylated probe, 635/667 nm fluorescence (AID 1114).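 Further: probe is biotin-labelled aShh protein from a stem cell growth factor screen; measures binding of labelled protein to compounds printed on the slide; score merges feature fluorescence at 667 nm with signal-to-noise.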 The conditions noted are these: higher = more signal.
Assay [8] can be described thus: small-molecule microarray binders of probe aNog, primary screen, biochemical, biotinylated probe, 635/667 nm fluorescence (AID 1115).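 Further: probe is biotinylated aNog protein used at 0.15 µg/mL for 1 h at 4 C; z-score combines 667 nm fluorescence of each spot with its signal to noise.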 The conditions noted are these: higher = more signal.
Assay [9] addresses Torsin-1A-interacting protein 1 (Homo sapiens) (UniProt Q5JTV8). Nature of the assay: LAP1 binders from COS7 cell lysate, primary screen, small-molecule microarray, 635/667 nm fluorescence (AID 1116). To be noted: COS7-hLAP1 lysate binding, 635 nm fluorescence, higher = more signal.
Assay [10] deals with Alpha-bungarotoxin (Bungarus multicinctus) (UniProt P60615). Put plainly: alpha-bungarotoxin binders on microarray, profiling panel, artefact control for SMM control protein annotation, biochemical, small-molecule microarray, Alexa647 label, 635/667 nm fluorescence (AID 1117). To be noted: alpha-BTX-A647 binding fluorescence, higher = more signal.

Each structure is given as a SMILES string.

Among the data in PubChem BioAssay are composite z-score and z-score values, retold here.

Sequence of Left-right determination factor 2 (Homo sapiens) (O00292 whole entry, looked up): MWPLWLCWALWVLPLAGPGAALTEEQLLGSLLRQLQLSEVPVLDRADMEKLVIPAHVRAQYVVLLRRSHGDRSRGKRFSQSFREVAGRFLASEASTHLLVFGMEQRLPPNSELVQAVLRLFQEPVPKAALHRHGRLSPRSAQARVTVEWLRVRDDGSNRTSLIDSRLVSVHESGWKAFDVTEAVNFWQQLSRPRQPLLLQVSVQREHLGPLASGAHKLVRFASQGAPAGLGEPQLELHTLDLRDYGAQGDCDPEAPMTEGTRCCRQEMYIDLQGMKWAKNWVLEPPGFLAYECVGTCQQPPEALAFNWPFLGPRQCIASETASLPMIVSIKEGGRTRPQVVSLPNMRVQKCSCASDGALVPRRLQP
Sequence of Alpha-bungarotoxin (Bungarus multicinctus) (P60615 whole entry, looked up): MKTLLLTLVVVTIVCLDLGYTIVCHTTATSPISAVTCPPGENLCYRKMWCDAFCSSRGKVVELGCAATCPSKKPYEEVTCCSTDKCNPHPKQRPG
Sequence of Torsin-1A-interacting protein 1 (Homo sapiens) (Q5JTV8 whole entry, looked up): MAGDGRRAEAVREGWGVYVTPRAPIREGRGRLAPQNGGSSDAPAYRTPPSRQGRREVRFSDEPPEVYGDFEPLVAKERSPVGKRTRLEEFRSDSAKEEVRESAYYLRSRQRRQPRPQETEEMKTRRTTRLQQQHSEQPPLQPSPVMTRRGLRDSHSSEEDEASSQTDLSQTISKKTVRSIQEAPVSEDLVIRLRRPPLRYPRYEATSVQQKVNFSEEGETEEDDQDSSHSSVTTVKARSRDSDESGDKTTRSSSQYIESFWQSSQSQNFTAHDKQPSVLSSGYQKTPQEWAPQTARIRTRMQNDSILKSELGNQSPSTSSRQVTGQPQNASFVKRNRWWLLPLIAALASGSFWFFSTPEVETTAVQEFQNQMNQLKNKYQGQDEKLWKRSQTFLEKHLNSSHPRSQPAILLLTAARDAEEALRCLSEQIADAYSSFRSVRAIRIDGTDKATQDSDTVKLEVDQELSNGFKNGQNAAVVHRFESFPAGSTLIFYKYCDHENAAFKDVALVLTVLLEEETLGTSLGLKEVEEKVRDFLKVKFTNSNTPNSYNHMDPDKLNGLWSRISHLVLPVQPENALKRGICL

Take `C=C[C@H]1C(C(=O)OCC)=CC[C@@H](c2ccccc2)N1S(=O)(=O)c1ccc(C)cc1`: the composite z-score in [1] was 1.4; in assay [3], 0.0641; in [4], 0.577; in assay [5] it was -0.0986; in [6] it was 0.0077; in assay [7], -0.181. Besides, the composite z-score in assay [8] is -0.289; in assay [9], 0.325; in [10] it was 0.621. Moreover, the z-score in assay [2] was -2.78.
`COCCOC(=O)N1C(=O)[C@@]2(c3cc(C#CCCO)ccc31)[C@H](C(=O)Nc1nc3ccccc3s1)[C@H]1C(=O)O[C@H](c3ccccc3)[C@H](c3ccccc3)N1[C@@H]2c1ccc(O)cc1`: the composite z-score in assay [1] is 1.16; in assay [3], 1.09; in assay [4], 0.999; in [5] it was -0.237; in [6] it was -0.0445; in assay [7], 0.191. Further, the composite z-score turned out to be 0.566 in [8], 0.549 in [9] and 1.6 in assay [10]. In addition, the z-score in assay [2] was -1.65.
For `C#CCN(Cc1ccccc1Br)[C@H](/C=C/c1ccccc1)[C@@H](O)Cc1ccccc1`, the composite z-score was 0.169 in [1]; -0.81 in assay [3]; -1.03 in assay [4]; 0.41 in assay [5]; -0.128 in assay [6]; -0.124 in assay [7]. Moreover, the composite z-score in assay [8] was 0.0108; in assay [9] it was -0.354; in assay [10], 0.192. In [2], this molecule returned a z-score of -1.42.
In the case of `O=C(NCCN1CCOCC1)[C@@H]1c2ccccc2C(=O)N(Cc2ccccc2Cl)[C@H]1c1ccc(CO)cc1`, the composite z-score was -0.388 in [1]; -0.341 in assay [3]; -0.635 in assay [4]; -0.725 in assay [5]; 0.0491 in assay [6]; -0.471 in assay [7]. For the same molecule, the composite z-score in [8] is 0.414; in assay [9], -0.815; in assay [10] it was 0.27. Further, in assay [2], the z-score is -0.786.
As to `CC(C)C(CO)N1C(=O)[C@@H]2C3C(=O)OCCC/C=C\[C@H]3OC23C=CCN(Cn2nnc4ccccc42)C(=O)[C@@H]13` (stereo not given in full), the composite z-score is 1.32 in assay [1]; -0.874 in assay [3]; -0.42 in assay [4]; 0.0878 in [5]; -0.202 in assay [6]; -0.229 in assay [7]. In addition, the composite z-score was 0.407 in [8], 1.92 in assay [9] and -1.15 in assay [10]. Further, the z-score in assay [2] was found to be 0.236.
On to `C=CCNC(=O)[C@@H]1[C@H]2C(=O)O[C@H](c3ccccc3)[C@H](c3ccccc3)N2[C@H](c2ccccc2OCCO)[C@@]12C(=O)Nc1ccc(C#CCC(C(=O)OC)C(=O)OC)cc12`, for which the composite z-score in assay [1] was 0.562; in [3], -0.034; in [4] it was 0.138; in assay [5], -0.147; in [6], -0.0258; in assay [7], -0.147. Moreover, the results for the composite z-score in assay [8], in assay [9] and in assay [10] were -0.303, 0.458 and 0.894, respectively. In [2], this molecule had a z-score of -3.28.
As for `CC[C@@H]1C=C(C(=O)O)[C@H](c2ccccc2)N1S(=O)(=O)c1ccc(C)cc1`, the composite z-score in assay [1] is 0.807; in assay [3] it was 0.0801; in [4] it was 1.6; in assay [5], 1.03; in [6], -0.113; in [7] it was 0.162. The composite z-score in [8] is -0.398; in assay [9], 0.599; in assay [10], 1.39. Also, the z-score in assay [2] is -1.33.
As to `CC(C)C(O)C1C=CC2C(=O)N(c3ccccc3)C(=O)C2N1Nc1ccccc1` (stereo not given), the composite z-score was 1.5 in assay [1]; 0.138 in assay [3]; 1.71 in [4]; 0.325 in assay [5]; 0.0324 in [6]; -0.156 in assay [7]. Also, the composite z-score in assay [8] was 1.32; in assay [9] it was 1.1; in assay [10], 1.23. Moreover, the z-score in assay [2] is -0.831.
For the molecule `C=C(C(=O)CC[C@H](OC(=O)c1ccccc1-c1ccccc1C(=O)O)c1cccc(OCCO)c1)C(C)C`, the composite z-score in [1] is -0.304; in [3], -0.103; in assay [4] it was -0.119; in assay [5], -0.409; in [6], -0.184; in assay [7] it was -0.0605. The composite z-score in assay [8] is -0.1; in assay [9], -0.126; in assay [10], 0.436. Besides, the z-score in assay [2] was -1.73.
Turning to `O=C1C2C=CC(C(O)C3CC=CCC3)N(Nc3ccccc3)C2C(=O)N1c1ccccc1` (stereo not given), the composite z-score in [1] is 1.44; in [3], 0.0066; in [4], 1.08; in assay [5], -0.0425; in assay [6], -0.098; in [7] it was 0.128. Further, the composite z-score in assay [8] turned out to be 0.821; in assay [9], 0.946; in assay [10] it was 1.78. In assay [2], this molecule yielded a z-score of -0.463.
`C=CCOC(=O)[C@@]1(Cc2ccccc2)C[C@H]2CO[C@H](c3ccc(OC)cc3)N2C1=O`: the composite z-score in assay [1] was 0.206; in assay [3] it was 0.283; in [4], -0.388; in assay [5], -0.659; in assay [6], -0.0846; in assay [7] it was -0.0035. The composite z-score was -0.118 in [8], 0.574 in assay [9] and 0.352 in assay [10]. In assay [2], the z-score was -0.938.
Take `COC(=O)[C@@]1(Cc2ccc(F)cc2)[C@H]2c3cc(C(=O)N4CCCC4)n(CCc4c[nH]c5ccccc45)c3C[C@H]2CN1C(=O)c1ccccc1`: the composite z-score in [1] stood at 1.42; in assay [3], 0.304; in [4], 1.45; in assay [5], 1.31; in assay [6], 0.0718; in assay [7] it was 0.582. Further, the values for the composite z-score in assay [8], in assay [9] and in assay [10] were 2.08, 1.63 and 1.89, respectively. The z-score in assay [2] is -1.52.
In the case of `CCOC(=O)C1=CC[C@@H](c2ccccc2F)N(S(=O)(=O)c2ccc(C)cc2)[C@H]1c1ccccc1`, the composite z-score is 1.34 in [1]; 0.364 in [3]; 0.509 in assay [4]; -0.355 in assay [5]; -0.0924 in assay [6]; -0.0866 in assay [7]. The composite z-score in assay [8] is -0.473; in assay [9], 0.292; in assay [10], 0.42. In assay [2], this molecule registered a z-score of -1.43.
